# Laboratory results reported in ChEMBL document CHEMBL4808148, “HDAC6 screening dataset using tau-based substrate in an enzymatic assay yields selective inhibitors and activators” (2021).
# Screen size: about 5,600 compounds; about 390 (7%) showed an effect of 50% or more. Only a selection was taken, and strong results are over-represented in it overall.
# Experiments:
# [1] = target: T1, Protein deacetylase HDAC6 (Homo sapiens) (UniProt Q9UBN7); conditions: at 10 µM
# T1 sequence (whole entry): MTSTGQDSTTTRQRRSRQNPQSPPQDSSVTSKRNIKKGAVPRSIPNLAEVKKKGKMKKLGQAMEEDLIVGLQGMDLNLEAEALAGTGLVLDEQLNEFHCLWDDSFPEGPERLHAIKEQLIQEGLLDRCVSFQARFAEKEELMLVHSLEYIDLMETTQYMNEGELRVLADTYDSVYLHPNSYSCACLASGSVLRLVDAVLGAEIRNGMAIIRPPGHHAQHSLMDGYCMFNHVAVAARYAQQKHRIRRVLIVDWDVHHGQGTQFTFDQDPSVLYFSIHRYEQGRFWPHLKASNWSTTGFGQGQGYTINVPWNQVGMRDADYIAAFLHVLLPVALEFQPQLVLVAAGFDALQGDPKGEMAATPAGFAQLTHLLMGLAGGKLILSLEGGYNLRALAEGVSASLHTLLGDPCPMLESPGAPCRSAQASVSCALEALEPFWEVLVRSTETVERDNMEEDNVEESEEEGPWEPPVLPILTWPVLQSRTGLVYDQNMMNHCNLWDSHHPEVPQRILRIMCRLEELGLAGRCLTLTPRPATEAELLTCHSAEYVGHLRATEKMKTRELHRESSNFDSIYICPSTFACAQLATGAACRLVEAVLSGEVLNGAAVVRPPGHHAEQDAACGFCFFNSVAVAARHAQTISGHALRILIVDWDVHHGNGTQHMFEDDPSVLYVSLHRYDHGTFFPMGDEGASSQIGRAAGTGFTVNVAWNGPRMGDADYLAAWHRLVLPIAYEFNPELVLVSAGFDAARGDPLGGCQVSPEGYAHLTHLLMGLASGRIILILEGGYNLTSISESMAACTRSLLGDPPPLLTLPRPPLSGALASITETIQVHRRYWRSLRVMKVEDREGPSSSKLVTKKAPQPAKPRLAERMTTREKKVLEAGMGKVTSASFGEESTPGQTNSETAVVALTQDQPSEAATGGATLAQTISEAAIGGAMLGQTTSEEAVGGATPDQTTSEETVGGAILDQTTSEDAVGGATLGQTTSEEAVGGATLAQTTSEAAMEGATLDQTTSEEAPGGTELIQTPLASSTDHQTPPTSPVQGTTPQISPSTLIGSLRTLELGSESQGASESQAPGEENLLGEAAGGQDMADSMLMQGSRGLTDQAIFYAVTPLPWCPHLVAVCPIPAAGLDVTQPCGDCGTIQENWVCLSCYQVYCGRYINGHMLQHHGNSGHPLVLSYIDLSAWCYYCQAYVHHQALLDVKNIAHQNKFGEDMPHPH
# [2] = target: Protein deacetylase HDAC6 (Homo sapiens) (UniProt Q9UBN7); conditions: at 10 µM; remark: listed apart in the source
Compound,inhibition [1],inhibition [2]
CN1CCc2cccc3c2[C@H]1Cc1ccc(O)c(O)c1-3,-6.04%,–
COc1ccc(C(=O)Nc2sc3c(c2C(N)=O)CCCC3)cc1OC,31.6%,–
O=c1c(O)c(-c2ccc(O)cc2O)oc2cc(O)cc(O)c12,92.5%,–
Nc1ncnc2nc(-c3ccc(N4CCOCC4)nc3)cc(-c3cccc(Br)c3)c12,19.8%,–
C[n+]1ccccc1C=NO,0.38%,–
Oc1ccc(Nc2nc(-c3ccc(Cl)cc3)cs2)cc1,20.2%,–
O=C(COc1ccc(C(=O)c2ccccc2)cc1)NC1CCN(Cc2ccccc2)CC1,-4.58%,–
Cc1ccc2nc(NCCN)c3ncc(C)n3c2c1,4.14%,–
COc1ccc2[nH]c(C(=O)c3ccccc3)cc2c1,109%,–
O=C(Nc1ccccc1)N1CCC(Cc2cnc3ccccc3c2)CC1,27.7%,–
CCC(CC)(CC(=O)Nc1cccc(/C=C/c2nc(C3CCC3)cs2)c1)C(=O)O,87.3%,–
COc1ccc(F)c(F)c1C(=O)c1cnc(NC2CCN(S(C)(=O)=O)CC2)nc1N,-5.57%,–
CC1=C(C(=O)Nc2cc3cn[nH]c3cc2F)C(c2ccc(C(F)(F)F)cc2)CC(=O)N1 (stereo not drawn),24.4%,–
CCc1nc2ccc(Cl)cn2c1C(=O)NCc1ccc(N2CCC(c3ccc(OC(F)(F)F)cc3)CC2)cc1,6.99%,–
CN1CCCN=C1COC(=O)C(O)(c1ccccc1)C1CCCCC1 (stereo not drawn),-6.61%,–
CN(C)CCN(Cc1cccs1)c1ccccn1,11.5%,–
C=CCN1CCN(c2nc3ccccc3nc2C#N)CC1,32.5%,–
C[C@@H]1C[C@H]2[C@@H]3CCC4=CC(=O)C=C[C@]4(C)[C@@]3(Cl)[C@@H](O)C[C@]2(C)[C@@]1(OC(=O)c1ccco1)C(=O)CCl,-2.71%,–
"BISMUTH SUBCITRATE POTASSIUM, CHEMBL1201186",–,16.3%
Cc1cc(NC(=O)Nc2ccc(F)c(F)c2)n(-c2ccccc2)n1,23.6%,–
O=C(Cn1ccnc1[N+](=O)[O-])NCc1ccccc1,32.3%,–

Compound,inhibition [1],inhibition [2]
CN(C)CCC=C1c2ccccc2COc2ccccc21,-7.53%,–
Cn1c(=O)c2c(ncn2CCOC(=O)C(C)(C)Oc2ccc(Cl)cc2)n(C)c1=O,23.6%,–
C[C@]1(O)C[C@@H](c2nc(-c3ccc4ccc(-c5ccccc5)nc4c3)c3c(N)nccn32)C1,29.4%,–
O=c1cc(-c2ccc(O)cc2)oc2cc(O)cc(O)c12,97%,–
COc1ccc(COc2ccc(CC#N)cc2)cc1,28.5%,–
O=C(NC1CCN(Cc2ccccc2)CC1)c1ccc(I)cc1,21.3%,–
O=C(O)c1cc(-c2ccc(F)cc2F)ccc1O,60.9%,–
CN(CCCN1c2ccccc2CCc2ccccc21)CC(=O)c1ccc(Cl)cc1,35.1%,–
COc1ccccc1N1CCN(CCn2c(=O)[nH]c3c([nH]c4ccccc43)c2=O)CC1,3.49%,–
C[C@]12CC[C@H](O)CC1=CC[C@@H]1[C@@H]2CC[C@]2(C)C(c3cccnc3)=CC[C@@H]12,11.3%,–
Cc1ccc(C(=O)Nc2ccc(S(=O)(=O)O)c3cc(S(=O)(=O)O)cc(S(=O)(=O)O)c23)cc1NC(=O)c1cccc(NC(=O)Nc2cccc(C(=O)Nc3cc(C(=O)Nc4ccc(S(=O)(=O)O)c5cc(S(=O)(=O)O)cc(S(=O)(=O)O)c45)ccc3C)c2)c1,32.3%,–
COc1cc2c(cc1C(F)(F)F)N(C(=O)Nc1cc(F)cc(-c3cccnc3)c1)CC2,-6.46%,–
COc1cc2c(cc1OC)CN(CCc1ccc(NC(=O)c3cccc4c(=O)c5cccc(OC)c5[nH]c34)cc1)CC2,59.7%,–
CCCCc1nc(Cl)c(C(=O)O)n1Cc1ccc(-c2ccccc2-c2nn[nH]n2)cc1,6.5%,–
O=C(O)CCN(O)C(=O)CCCCCCCCC1CC1,37.2%,–
O=C(O)CCC(=O)c1ccc(-c2ccccc2)cc1,58.7%,–
Cc1cc(-c2nncc3c(C(C)(C)C)c(OCc4ncnn4C)nn23)no1,-0.39%,–
Cc1nnc(C(C)C)n1[C@H]1C[C@H]2CC[C@@H](C1)N2CC[C@H](NC(=O)C1CCC(F)(F)CC1)c1ccccc1,25%,–
c1cc(CN2CCCCC2)cc(OCCCNc2nc3ccccc3s2)c1,59.6%,–
Cc1n[nH]c(C)c1Cc1sc2c(c1C(=O)N1C[C@H](O)CO1)c(=O)n(C)c(=O)n2CC(C)C,39.2%,–
CCC(C)(CN(C)C)OC(=O)c1ccccc1 (stereo not drawn),12.2%,–

Compound,inhibition [1],inhibition [2]
CC(C)Oc1ccc2c(=O)c(-c3ccccc3)coc2c1,95.2%,–
C=C1/C(=C\C=C2/CCC[C@]3(C)[C@@H]([C@H](C)CC[C@@H](O)C(C)C)CC[C@@H]23)C[C@@H](O)C[C@@H]1O,24.3%,–
CNC(=N)NC(=O)Nc1c(C)cccc1C,27.8%,–
Cc1c(-c2ccc(-c3ccccc3F)cc2)nc2ccc(F)cc2c1C(=O)O,-9.14%,–
CCCN(C/C=C/I)C1CCc2cccc(O)c2C1 (stereo not drawn),14.4%,–
C1=Cc2cccc(OCC3CNCCO3)c2C1 (stereo not drawn),18.4%,–
O=C(Nc1ccc(Oc2ccc(Cl)cn2)c(Cl)c1)c1ccccn1,44.2%,–
Cn1cnc2[nH]c(=O)[nH]c(=O)c21,9.47%,–
CCOC(=O)COc1ccc2c(c1)C[C@@H](NC[C@H](O)c1cccc(Cl)c1)CC2,16.8%,–
Nc1ncc(Cc2ccc(Br)cc2)s1,12.3%,–
CCNC(=O)[C@@H]1CCCN1C(=O)[C@H](CCCNC(=N)N)NC(=O)[C@H](CC(C)C)NC(=O)[C@@H](CC(C)C)NC(=O)[C@H](Cc1ccc(O)cc1)NC(=O)[C@H](CO)NC(=O)[C@H](Cc1c[nH]c2ccccc12)NC(=O)[C@H](Cc1c[nH]cn1)NC(=O)[C@@H]1CCC(=O)N1,33.6%,–
CN1CCN(C2=Cc3ccccc3Oc3ccc(Cl)cc32)CC1,2.47%,–
CC(C)Oc1ccc2c(=O)c3cc(C(=O)O)ccc3oc2c1,87.4%,–
COc1ccc(-c2nc3cc(C4=NNC(=O)CC4C)ccc3[nH]2)cc1 (stereo not drawn),87.1%,–
COc1cc(C(=O)NS(=O)(=O)c2ccccc2C)ccc1Cc1cn(C)c2ccc(NC(=O)OC3CCCC3)cc12,73.7%,–
COc1ccc(-c2sc(NC(=O)C(C)(C)C)nc2C)cc1S(=O)(=O)Nc1ccc(O)cc1,-1.39%,–
C[C@@H]1OC(O)[C@H](O)[C@H](O)[C@H]1O (stereo partly drawn),8.33%,–
Cn1cc(-c2cnc3ccc4ccc(CS(=O)(=O)NCc5ccccn5)cc4c(=O)c3c2)cn1,-2.81%,–
N[C@@H]1CCN(O)C1=O,19.6%,–
Cc1cc(Cl)ccc1OCCCC(=O)NO,98.5%,–
CCO/N=C(/C(=O)NC1C(=O)N2C(C(=O)O)=C(Sc3nc(-c4cc[n+](C)cc4)cs3)CS[C@H]12)c1nsc(NP(=O)(O)O)n1 (stereo partly drawn),20.6%,–
